# HIV TAR-Tat: HIV-1 TAR-Tat binding disruption; z-score (concentration not given with the values); hit rate 0.6% among 100,000; HIV-1 TAR RNA, Tat peptide displacement FRET; stronger effect = higher value; active = z-score of 3 or more in at least 2 runs
# CDC25B-CDK2 inh: human CDC25B-CDK2/CyclinA binding inhibition; HTRF CDC25B-CDK2/CyclinA binding, anti-His/anti-Flag; stronger effect = higher value; hit rate 0.72% among 94,000; P30305+P24941; AID 1259370; z-score (test concentration not listed); in the data active = z-score above about 3.2
# An asterisk follows results filed as active; / = not tested or not shown. Only some compounds are listed: those with a hit (about 0.86% of all), similar ones and a draw of the others.
SMILES,HIV TAR-Tat,CDC25B-CDK2 inh
O=C(Nc1ccc2oc(-c3ccc(Br)cc3)nc2c1)c1cccnc1,-0.06,-2
CCOC(=O)C1CCN(c2cc(NCC(=O)O)c3c4c(onc24)-c2ccccc2C3=O)CC1,-5.8,5.9*
CCOC(=O)N1CCC(Nc2c(N3CCN(c4ccc(OC)cc4)CC3)c(=O)c2=O)CC1,0.2,-0.12
COc1ccc(NC(=O)CSc2ccsc2[N+](=O)[O-])cc1Cl,10*,3
COc1ccc(C2CC(=O)N3CN(c4ccc(Br)cc4)CSC3=C2C#N)c(OC)c1 (configuration not stated),-1.8,6.4*
Cc1cc(C)cc(NC(=O)N2CC(C)Sc3ccccc32)c1 (configuration not stated),2.3,/
O=S(=O)(O)c1cc[n+]([O-])cc1,/,4.4*
Cc1nc2c(c(C)c1CCC(=O)NC1CCCCC1)c(=O)n(C)c(=O)n2C,-1,-1.1
O=C(Nc1c(F)cc(F)cc1Br)c1cnn(-c2ccc(F)cc2)c1-n1cccc1,-0.28,/
CCC(=O)N1CCc2cc(Br)cc(S(=O)(=O)NCC3CCCN3CC)c21 (configuration not stated),/,4.5*
C=CC1=C(C(=O)O)N2C(=O)[C@@H](NC(=O)C(=NO)c3csc(N)n3)[C@H]2SC1,33*,/
CCOc1ccc(-n2c(C)nnc2SCc2nc(-c3ccc(Cl)cc3)no2)cc1,1.8,0.56
O=C(Nc1ccc2snnc2c1)NC1CC1,1.6,11*
CN1CCN(c2cc(NCC(=O)O)c3c4c(onc24)-c2ccccc2C3=O)CC1,0.58,3.9*
CSc1ccc(C2CC(=O)N3CN(c4ccccc4C)CSC3=C2C#N)cc1 (configuration not stated),0.58,15*
COc1ccc(S(=O)(=O)CCc2nc3ccccc3[nH]2)cc1,/,-0.52
CSc1ccc(C2C(C#N)=C(N)Oc3c2ccc2ccccc32)cc1 (configuration not stated),-0.49,-0.13
CCN(CC)S(=O)(=O)N(CC(=O)O)CC(=O)O,0.75,/
O=C(O)c1cc(Br)cc(C(=O)O)c1Cl,2.2,1.1
O=C(Nc1ccc2oc(-c3ccc(F)cc3)nc2c1)c1ccc([N+](=O)[O-])o1,2.4,0.59
O=C(CCc1nnc2ccc(NCc3ccco3)nn12)N1CCc2ccccc2C1,-0.02,/
CCOC(=O)c1c(NC(=O)N2CC(C)Oc3ccccc32)sc2c1CCCC2 (configuration not stated),0.95,/
CSc1ccc(CCNC(=O)Nc2ccc3snnc3c2)cc1,2.1,0.6
CCOc1cc(CNc2ccc(O)cc2)cc(Br)c1OCc1cccs1,-6.5,-0.71
CC1CCCCC1NC(=O)C1(C)Cn2c(cc3occc32)C(=O)N1C1CCCCC1 (configuration not stated),3,/
SMILES,HIV TAR-Tat,CDC25B-CDK2 inh
COC(=O)c1c(N)n(-c2ccc(OC)c(OC)c2)c2nc3ccccc3nc12,1.2,10*
Cc1cc2c(cc3n2CC(C)(C(=O)NC2CCCCC2)N(C2CCCCC2)C3=O)o1 (configuration not stated),2.8,/
CC1CCCCC1NC(=O)C1(C)Cn2c(cc3occc32)C(=O)N1c1ccc(Cl)cc1 (configuration not stated),7.6*,/
O=S(=O)(c1cccc(S(=O)(=O)N2CCN(c3cnccn3)CC2)c1)N1CCOCC1,-0.47,-1.9
COC(=O)C1=C(C(=O)OC)SC(=C2C(=S)C(C)(C)Nc3cc(C)c(C)cc32)S1,2.2,-0.72
COc1ccc(N2CSC3=C(C#N)C(c4cccc(Br)c4)CC(=O)N3C2)c(OC)c1 (configuration not stated),0.31,1.8
Cc1ccc(-c2csc(-c3cc4c([nH]c3=O)CC(c3ccccc3)CC4=O)n2)cc1 (configuration not stated),-6.3,-0.21
CCn1c(=O)c2c(nc3n2CCN3c2ccc(F)cc2)n(C)c1=O,0.12,/
O=C1CC(=O)Nc2cc(S(=O)(=O)Nc3ccc(F)cc3)ccc2N1,0.64,-0.68
O=C(c1cnc2cc(-c3ccccc3)nn2c1)c1cc(Br)ccc1O,-0.18,-0.74
CC(C(=O)Nc1ccc(Br)cn1)N1Cc2ccccc2C1=O (configuration not stated),0.78,/
Clc1ccc(-c2nnc(-c3ccccc3)o2)cc1,-1.1,-2.7
Cc1cc(S(=O)(=O)NCCc2sc(-c3ccc(F)cc3)nc2C)ccc1F,1,/
Cc1nc2ccccc2c2c1C(=O)N(CC1CCCO1)C2=O (configuration not stated),0.78,7.4*
CN1CCc2nc3sc(C(=O)c4ccc(Cl)cc4)c(N)c3cc2C1,-6.5,19*
COc1ccc(N2CSC3=C(C#N)C(c4cccc(OC)c4OC)CC(=O)N3C2)cc1 (configuration not stated),-5.7,4*
COC(=O)c1sc2ccccc2c1S(=O)(=O)N1CC=C(c2ccccc2)CC1,-1,/
N#CC1=C2SCN(c3ccccc3F)CN2C(=O)CC1c1ccccc1 (configuration not stated),0.23,6.5*
Cc1ccc(CN(C(=O)c2oc3ccccc3c2C)c2ccccn2)o1,-0.94,-0.38
O=C(CSc1ccsc1[N+](=O)[O-])Nc1cccc(F)c1,5.2*,-2.8
CCN1CCN(CCCNC(=O)Cn2cc3c(n2)-c2c(oc(C(=O)N4CCCC4)c2C)CC3)CC1,3,/
Cc1ccc(C)n1-c1cc(C(=O)O)ccc1Cl,/,1.5
CC1CCN(C(=O)CSc2nc(-c3ccco3)nc3cc(=O)[nH]n23)CC1,9.2*,/
O=C1CC(c2nc3ccccc3n2CCCOc2ccccc2)CN1Cc1ccccc1 (configuration not stated),0.77,-0.74
CCOC(=O)c1c(C)oc2nc(C)nc(N(C)Cc3ccco3)c12,-0.33,/
SMILES,HIV TAR-Tat,CDC25B-CDK2 inh
C=CCN1C(=S)Nc2cccc[n+]2[B-]1(CCCC)CCCC,/,3.9*
CCc1ccc(C2CC(=O)N3CN(C4CCCCC4)CSC3=C2C#N)cc1 (configuration not stated),-1.2,3.9*
CCN1CCN(c2cc(N3CCCCC3)c3c4c(onc24)-c2ccccc2C3=O)CC1,-4.5,1.2
CS(=O)(=O)CCC(C(=O)Nc1ccc(F)cc1F)N1Cc2ccccc2C1=O (configuration not stated),2,/
Cc1ccc2[nH]c(CSCC(=O)Nc3nnc(C(C)C)s3)cc(=O)c2c1,-1.2,/
O=c1cc(CSc2nnc(-c3cccs3)o2)nc2sc(C3CCCCC3)nn12,0.32,-2
O=C(CN1C(=O)/C(=C/c2cccc(Br)c2)SC1=S)Nc1cccc2ccccc12,/,-3.1
Cc1noc(NC(=O)Nc2c(-c3ccccc3Cl)noc2C)c1C,/,-2.2
CCn1c(SCc2nc(-c3ccc(OC)cc3OC)no2)nnc1-c1ccc(Cl)cc1,2.1,-1.9
Cc1cc2c(cc1S(=O)(=O)NC1CCCCC1C)OCCN2C (configuration not stated),-0.25,/
CN1C(C(=O)NCc2ccc(F)cc2)=CC(c2ccc(F)cc2)=NS1(=O)=O,1.5,-2.6
O=C1C[C@@H](c2ccc(O)c(O)c2)Oc2cc(O[C@H]3O[C@@H](CO)[C@H](O)[C@@H](O)[C@@H]3O)cc(O)c21,3.2,/
CCOc1ccc(S(=O)(=O)Nc2cc3c(c4ccccc24)OC2(C3)N(C)c3ccccc3C2(C)C)cc1 (configuration not stated),/,18*

# Source: PubChem BioAssay
